Screens deposited in PubChem by National Center for Advancing Translational Sciences (NCATS).
The list is not random: actives were taken first. Their share in the collection is about 2.8%.
Pol kappa inh – blocks human DNA polymerase kappa activity; Potency, µM (top dose mostly 107 µM), for inactives: at the top dose activity, negative = inhibition, usual class: inhibitors; purified Pol kappa, fluorescent DNA synthesis assay, 10 min; AID 588579; Q9UBT6; 400,000 compounds, 0.53% hits; also: potency is read from the fitted curve at half-maximal effect; % is scaled to controls: 0 for no effect and ±100 for the full control effect
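First, compounds were pin-transferred onto 10 nM Pol kappa. After 15 min at room temperature, substrate was added to 50 nM final. Fluorescence was then measured kinetically at 0 and 10 min.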
POLI inh – inhibitors of human DNA polymerase iota. 390,000 compounds, 1% hits. AID 588590. Pol iota fluorescent replication assay, 10 min. Potency, µM (series often up to 115 µM), for inactives: at the top dose activity, negative = inhibition, most hits filed as inhibitors; also: potency is read from the fitted curve at half-maximal effect
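Pol iota at 10 nM preincubated 15 min with compounds at room temperature; reaction started with fluorescent substrate, 50 nM final. Fluorescence read kinetically at 0 and 10 min; buffer-only wells as negative control.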
Pol beta inh – inhibitors of human DNA polymerase beta. Potency, µM (doses to about 114 µM), for inactives: at the highest dose activity change, negative = inhibition, hits mostly inhibitors. P06746. AID 485314. Pol beta primer extension/strand displacement, fluorescence kinetic. 340,000 compounds, 1.3% hits; also: potency is read from the fitted curve at half-maximal effect; % is scaled to controls: 0 for no effect and ±100 for the full control effect
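Preincubation: enzyme (10 nM) with compound, 15 min, RT. Reaction: substrate added to 50 nM final. Reads: 0 and 10 min. Analysis: normalized, Hill fit.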
WRN helicase inh – inhibitors of human WRN helicase; Q14191; Potency, µM (doses to about 114 µM), without a hit: at the highest dose activity change, negative = inhibition, actives largely listed as inhibitors; 360,000 compounds, 0.46% hits; WRN helicase unwinding, fluorescent forked duplex, kinetic; also: potency is read from the fitted curve at half-maximal effect; % is scaled to controls: 0 for no effect and ±100 for the full control effect; nearly all actives have a fitted effect of over 55% in size
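Screening of the MLSMR collection measured strand separation of a quenched forked DNA duplex (100 nM) by 20 nM WRN with 2 mM ATP, all final. Compounds were preincubated with enzyme 15 min at room temperature.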
PI5P4Ka inh – blocks human PI5P4K alpha kinase activity. 330,000 compounds, 1.2% hits. AID 652105. P48426. PI5P4Kalpha enzyme, ADP-Glo luminescence, 60 min; active compounds read low. max response, %; active = max response of -50% or lower; inconclusive = between -30% and -50%; inactive = -30% or higher; also: value at the top dose of about 77 µM; % is scaled to controls: 0 for no effect and ±100 for the full control effect
Target sequence (P48426 whole entry, looked up): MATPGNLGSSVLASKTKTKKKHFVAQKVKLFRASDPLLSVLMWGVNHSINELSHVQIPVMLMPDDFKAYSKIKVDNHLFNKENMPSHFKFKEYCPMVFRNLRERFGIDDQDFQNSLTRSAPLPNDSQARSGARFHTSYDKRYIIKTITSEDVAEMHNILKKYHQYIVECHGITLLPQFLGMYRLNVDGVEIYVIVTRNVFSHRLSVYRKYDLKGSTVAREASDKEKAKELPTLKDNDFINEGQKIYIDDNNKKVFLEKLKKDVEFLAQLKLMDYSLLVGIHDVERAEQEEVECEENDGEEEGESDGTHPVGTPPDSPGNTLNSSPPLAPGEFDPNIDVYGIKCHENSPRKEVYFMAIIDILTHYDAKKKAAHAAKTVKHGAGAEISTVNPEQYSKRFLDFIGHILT
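ADP-Glo luminescence end-point read after a 60 min room-temperature kinase reaction of PI5P4Kalpha plus substrate, initiated with ATP at 5 microM final. Buffer: 0.038 M HEPES pH 7.4, EGTA, 0.1% CHAPS, 5% DMSO.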
POLH inh – inhibitors of human DNA polymerase eta; Potency, µM (highest dose often 114 µM), inactives show top-dose activity change, negative = inhibition, hits mostly inhibitors; AID 588591; 390,000 compounds, 1.2% hits; Q9Y253; recombinant Pol eta, fluorescent DNA replication assay; also: potency is read from the fitted curve at half-maximal effect; % is scaled to controls: 0 for no effect and ±100 for the full control effect
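Pol eta (10 nM) was preincubated with compounds for 15 min at room temperature, after which fluorescent replication substrate (50 nM final) was added to start the reaction. Fluorescence was read kinetically at 0 and 10 min.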
The depositor's hits bear a star; [ ] = another dose, or the depositor's remark. Unless noted, calls follow the shape of the dose curve; as a rule, active = well fitted curve in the direction sought with a large enough effect; inconclusive = small, poorly fitted or top-dose-only effect, or another doubt; inactive = no such curve, though single readings can be large; an effect the other way counts as inactive or inconclusive.

How did Cc1ccc(/C=C/C(=O)N2CCN(S(=O)(=O)c3ccc(C)c(C)c3)CC2)o1 do in these assays?
Pol kappa inh: -5%; POLI inh: inconclusive; Pol beta inh: -3%; WRN helicase inh: inconclusive; PI5P4Ka inh: -74*; POLH inh: -18%

What do the screens show for `COc1ccc(/C=C/C(=O)OCc2cc(=O)n3c(n2)sc2ccccc23)cc1`?
Pol kappa inh: -11%; POLI inh: 71%; Pol beta inh: inconclusive; WRN helicase inh: -8%; PI5P4Ka inh: -18; POLH inh: -2%

Results for [N-]=C=C1C(=O)NC(=O)C([n+]2ccc(-c3ccncc3)cc2)C1c1ccccc1C(F)(F)F (centres undefined) ?
Pol kappa inh: -12%; POLI inh: 16µM*; Pol beta inh: -1%; WRN helicase inh: -14%; PI5P4Ka inh: -11; POLH inh: -25%

What do the screens show for `O=C(/C=C\c1ccc(O)c(O)c1)O[C@@H]1C[C@](O)(C(=O)O)C[C@@H](O)[C@@H]1O`?
Pol kappa inh: -11%[12 µM]

What do the screens show for `CCOc1ccc(OCC)c(NC(=O)C(NS(=O)(=O)c2ccc(Br)s2)c2ccccc2)c1` (centres undefined)?
Pol kappa inh: 0%; POLI inh: 11%; Pol beta inh: -4%; POLH inh: -6%

How did O=c1oc2ccccc2c2c1C1O[C@](c3ccsc3)(Cc3ccccc31)O2 do in these assays?
Pol beta inh: 11µM*

How did Cn1c(=O)c2c(nc(Br)n2CCCc2ccccc2)n(C)c1=O do in these assays?
Pol kappa inh: 0%; POLI inh: 12%; Pol beta inh: 31%; WRN helicase inh: -24%; PI5P4Ka inh: 1; POLH inh: -4%

Results for CSc1nnc(C)c(=O)n1COC(=O)c1ccccc1 ?
Pol kappa inh: -9%; POLI inh: 73%; Pol beta inh: 2%; WRN helicase inh: -4%; PI5P4Ka inh: 4; POLH inh: -20%

How did O=C1NC(=Nc2ccccc2)S/C1=C/c1cccs1 do in these assays?
Pol kappa inh: -2%; POLI inh: inconclusive; Pol beta inh: 32µM*; WRN helicase inh: -10%; PI5P4Ka inh: -12; POLH inh: 6%

Results for NC(=O)C1CN(S(=O)(=O)c2ccc(Cl)cc2F)c2ccccc2O1 (centres undefined) ?
Pol kappa inh: 2%; POLI inh: 10%; Pol beta inh: 63µM*; WRN helicase inh: 7%; PI5P4Ka inh: -4; POLH inh: -20%

Results for O=c1cc(O)nc(SCc2ccccc2)n1-c1ccccc1 ?
Pol kappa inh: inconclusive; POLI inh: inconclusive; Pol beta inh: 14%; WRN helicase inh: -16%; PI5P4Ka inh: -21; POLH inh: -9%

How did Nc1cc2c3c(cccc3c1)C(=O)N(CCN1CCCC1)C2=O do in these assays?
Pol kappa inh: -40%; POLI inh: 35µM*; Pol beta inh: 25µM*; WRN helicase inh: 7%[11.6 µM]; PI5P4Ka inh: -1; POLH inh: 2%

What do the screens show for `Cc1cccc(N2CCN(C(=O)CCCn3c(=O)[nH]c4ccsc4c3=O)CC2)c1C`?
Pol kappa inh: 4%; POLI inh: 17%; Pol beta inh: 12%; POLH inh: -22%

Results for CC(=O)Nc1ccc(/C(C)=N\NC(=O)c2ccc(-c3ccccc3)cc2)cc1 ?
Pol beta inh: 40µM*

Results for O=C(O)c1ccc(Nc2ccc(Cl)c(Cl)c2)c([N+](=O)[O-])c1 ?
Pol kappa inh: -2%; POLI inh: -11%; Pol beta inh: -23%; WRN helicase inh: -9%; PI5P4Ka inh: -52*; POLH inh: inconclusive

What do the screens show for `Nc1ccc(/C=C/c2ccc(N)cc2S(=O)(=O)O)c(S(=O)(=O)O)c1`?
Pol kappa inh: 3.2µM*

Results for COc1ccc(C(=O)Nc2cc(-c3nc4ccccc4s3)ccc2OC)cc1 ?
Pol kappa inh: -5%; POLI inh: 3%; Pol beta inh: 29%; POLH inh: -17%

What do the screens show for `C#CCOCCOCCOCCNc1nc(N2CCN(C(=O)[C@H](Cc3ccc(O)cc3)n3cc([C@@H](N)C(C)CC)nn3)CC2)nc(N2CCN(C(=O)[C@H](Cc3cc4ccccc4[nH]3)n3cc([C@@H](N)CC(C)C)nn3)CC2)n1` (some centres undefined)?
Pol kappa inh: 3%; POLI inh: 79µM*; Pol beta inh: 28µM*; WRN helicase inh: -36%; PI5P4Ka inh: inconclusive; POLH inh: -10%

What do the screens show for `C=CSc1sc(Cl)c(N(CC)CC)c1[N+](=O)[O-]`?
Pol kappa inh: -7%; POLI inh: inconclusive; Pol beta inh: 20µM*; WRN helicase inh: -23%; PI5P4Ka inh: inconclusive; POLH inh: inconclusive

Results for Cc1c(C(=O)Nc2ccc(F)cc2)cn2c(nc3ccccc32)c1C#N ?
Pol kappa inh: -13%; POLI inh: 2%; Pol beta inh: -15%; WRN helicase inh: -1%; PI5P4Ka inh: 2; POLH inh: -15%

How did O=S(=O)(Nc1nc2ccccc2nc1Nc1ccc2c(c1)OCCO2)c1cccs1 do in these assays?
Pol kappa inh: -42%; POLI inh: inconclusive; Pol beta inh: 18µM*; WRN helicase inh: inconclusive; POLH inh: inconclusive

Results for COc1ccc(N2Cc3cccc(C(=O)N4CCOCC4)c3C2=O)cc1 ?
Pol kappa inh: 4%; POLI inh: 17%; Pol beta inh: 3%; WRN helicase inh: 10%; PI5P4Ka inh: -4; POLH inh: -8%

What do the screens show for `CCOc1ccccc1CNC(=O)C1CCCN(c2nnc(C)c3c(C)n(-c4ccccc4)nc23)C1` (centres undefined)?
Pol kappa inh: -3%; POLI inh: -2%; Pol beta inh: -1%; WRN helicase inh: -3%[57.1 µM]; PI5P4Ka inh: -1; POLH inh: -3%

What do the screens show for `CCc1ccc(C2C(C#N)=C(N)SC(N)=C2C#N)s1`?
Pol kappa inh: inconclusive; POLI inh: inconclusive; Pol beta inh: -8%; WRN helicase inh: -11%; PI5P4Ka inh: -75*; POLH inh: inconclusive

What do the screens show for `CN1/C(=C\P(=O)(N(C)C)N(C)C)C(C)(C)c2ccccc21`?
Pol kappa inh: -14%; POLI inh: inconclusive; Pol beta inh: 5%; WRN helicase inh: 50µM*; POLH inh: -5%

How did CC(=C\c1ccco1)/C=C1/SC(=S)N(CC(=O)O)C1=O do in these assays?
Pol kappa inh: inconclusive; POLI inh: inconclusive; Pol beta inh: 20µM*; WRN helicase inh: -29%; PI5P4Ka inh: -4; POLH inh: 40µM*

How did CCOC(=O)c1c(N)n(C2CC(C)(C)NC(C)(C)C2)c2nc3ccccc3nc12 do in these assays?
Pol kappa inh: -8%; POLI inh: inconclusive; Pol beta inh: 28µM*; WRN helicase inh: 21%; POLH inh: -6%
